According to PubChem BioAssay AID493216 (National Center for Advancing Translational Sciences (NCATS), 2011):
Calls of active or inactive are those of the source. Calls follow the shape of the full dose curve.

What follows are compounds tested against Polyunsaturated fatty acid lipoxygenase ALOX12 (Homo sapiens) (UniProt P18054) (assay: Inhibitors of 12-hLO (12-human lipoxygenase): Cuvette-Based Hit Assay for Validation of Followup Compounds). Conditions: purified 12-hLO, cuvette absorbance 234 nm.
Description: The enzyme activity of 12-hLO was determined by a direct measurement of product formation by monitoring the absorbance at 234 nm in a 2 mL cuvette. IC50 values of inhibitors were obtained by measuring the enzymatic rate at a variety of concentrations (Carroll et al, Segraves et al). This assay was used to validate actives or inconclusive putative inhibitors identified in the primary screen (see related BioAssay AIDs). Assay Provider: Holman, T.R., University of California, Santa Cruz Screening Center PI: Austin, Christopher P. Screening Center: NIH Chemical Genomics Center
For control experiments, 2 mL of substrate buffer (10 uM arachidonic acid / 25 mM HEPES / 0.01% (v/v) Triton X-100, pH 8.0) was aliquoted in a cuvette with a magnetic stir bar. After equilibrium was ensured, an aliquot of inhibitor solvent was added (DMSO), and equilibrium was once again assured. The reaction was started by adding enzyme to the cuvette and the reaction was followed until completed. The inhibition experiments were performed as above, except the actual inhibitory compound was added instead of vehicle. To achieve an IC50, typically 5 concentrations of the inhibitor were studied. If the inhibitor concentration was constant, then five different reaction volumes were used. Step \ Parameter \ Value \ Description 1; UV-Vis; 234 nm; Equilibration 2; Reagent; 2 mL; Substrate buffer 3; UV-Vis; 234 nm; Equilibration 4; Reagent; varies; Compound 5; UV-Vis; 234 nm; Equilibration 6; Reagent; 50-200 nM; Enzyme 12-hLO 7; UV-Vis; 234 nm; Enzymatic reaction Step \ Notes 1; Blank cuvette to air. 2; 10 uM AA, 25 mM HEPES, 0.01% Triton X-100, pH 8. 3; No change in absorbance ensured. 4; Compound vehicle or compound in various concentrations depending on potency. 5; No change in absorbance ensured. 6; Enzyme concentration to achieve reaction rate between 0.02 and 0.04 AU/s. 7; Enzymatic reaction visualized until completion.

Sequence of Polyunsaturated fatty acid lipoxygenase ALOX12 (Homo sapiens) (P18054 whole entry, looked up): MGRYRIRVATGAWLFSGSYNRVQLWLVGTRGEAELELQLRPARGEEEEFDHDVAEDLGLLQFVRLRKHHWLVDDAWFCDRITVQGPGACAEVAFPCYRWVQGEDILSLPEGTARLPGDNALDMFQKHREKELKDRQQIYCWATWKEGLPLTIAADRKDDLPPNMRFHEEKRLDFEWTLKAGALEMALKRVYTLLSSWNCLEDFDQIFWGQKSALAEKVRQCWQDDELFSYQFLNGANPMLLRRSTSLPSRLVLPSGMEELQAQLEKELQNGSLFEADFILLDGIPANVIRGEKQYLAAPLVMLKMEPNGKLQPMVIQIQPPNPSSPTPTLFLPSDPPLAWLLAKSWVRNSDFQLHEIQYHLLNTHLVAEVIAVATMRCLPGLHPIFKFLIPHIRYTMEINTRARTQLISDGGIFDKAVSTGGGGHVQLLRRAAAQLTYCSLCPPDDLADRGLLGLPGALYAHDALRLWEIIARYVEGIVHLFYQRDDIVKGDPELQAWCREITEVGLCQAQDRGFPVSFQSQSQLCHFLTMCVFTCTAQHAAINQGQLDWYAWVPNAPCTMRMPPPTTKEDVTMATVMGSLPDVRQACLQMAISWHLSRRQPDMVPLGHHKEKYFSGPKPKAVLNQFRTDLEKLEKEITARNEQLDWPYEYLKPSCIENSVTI

Potency, active:
CCOC(=O)Cc1cc(=O)n(-c2nc3ccccc3s2)[nH]1 22.4 µM
CSCCC(NC(=O)c1ccc(Cl)cc1)C(=O)OCC(=O)Nc1ccc(C#N)cc1 (stereo not given) 18.3 µM
Cc1oc2c(O)c(O)ccc2c(=O)c1-c1cnn(-c2ccccc2)c1 15.5 µM
COc1cc(CNc2ccc(O)cc2)cc(Br)c1OCc1ccccc1F 24.1 µM
Oc1ccc(C2=Nn3c(nnc3-c3ccco3)SC2)cc1O 33.3 µM
Cc1ccc(C(=O)Nc2nnc(-c3ccco3)o2)cc1C 15.7 µM
COc1ccc(C(Nc2ccccn2)c2c(NC(=O)c3ccco3)sc(C)c2C)cc1 (stereo not given) 23.2 µM
O=C(Nc1nnc(-c2ccc(Cl)cc2)o1)c1ccccc1Br 18.3 µM
CCOc1ccc(-c2[nH]ncc2Oc2cccc(OC)c2)c(O)c1 28.1 µM
O=C(/C=C/c1ccc(O)c(O)c1)c1ccc(S(=O)(=O)N2CCCCCC2)cc1 27.2 µM
Cc1ccc(NC(=O)Nc2cccs2)c(Cl)c1 22.4 µM
Oc1ccccc1-c1cc(-c2cccc(F)c2)n[nH]1 18.9 µM
CCc1cc(-c2[nH]ncc2-c2ccc3c(c2)OCO3)c(O)cc1O 22.2 µM
Oc1ccccc1-c1cc(-c2ccc3c(c2)OCCO3)n[nH]1 31.3 µM
CCc1cc(-c2n[nH]c(C)c2Oc2ccc(C(C)C)cc2)c(O)cc1O 20.2 µM
CSc1ccc(S(=O)(=O)Nc2ccc(S(=O)(=O)Nc3ccc(C)cc3)cc2)cc1 21.1 µM
COc1ccc2nc(NC(=O)c3cccc(OCc4c(C)noc4C)c3)sc2c1 36.7 µM
Cc1cc(C)c2cc(CN(Cc3nnnn3C3CCCCC3)CC3CCCO3)c(=O)[nH]c2c1 (stereo not given) 26.9 µM
CCCOC(=O)c1ccc(Oc2cn[nH]c2-c2ccc(OC)cc2O)cc1 26.8 µM
Oc1ccc(-c2nc(-c3ccc(O)c(O)c3)cs2)cc1 0.7 µM
Oc1ccccc1-c1cc(-c2ccccc2Cl)[nH]n1 16 µM
O=C(Nc1nnc(-c2ccccn2)o1)c1ccc(Br)cc1 3.26 µM
Cc1nc(N)sc1-c1csc(N(C)c2ccc(O)cc2)n1 15.6 µM
Cc1ccc(C(=O)/C=C/c2c[nH]c3ccccc23)cc1 34.6 µM
c1ccc(-c2nc(NCc3cccnc3)c3oc4ccccc4c3n2)cc1 14 µM
Cc1cc(Cl)cc(Cl)c1OCC(=O)NCc1ccco1 20.4 µM
COc1ccc(-c2[nH]ncc2-c2ccc(Cl)cc2)c(O)c1 28.6 µM
CC(Oc1ccc(Cl)cc1Cl)C(=O)NC1=NN(c2ccccc2)C(=O)C1 (stereo not given) 15.5 µM
CC1=NN(c2ccc(Cl)cc2)C(=O)C1C(c1ccccc1O)c1c(C)[nH]n(-c2ccc(Cl)cc2)c1=O (stereo not given) 18.9 µM
CCCOC(=O)c1ccc(Oc2c(-c3ccc(O)cc3O)n[nH]c2C)cc1 16.7 µM
Oc1ccc(-c2csc(-c3ccccc3)n2)cc1O 0.94 µM
O=S(=O)(Nc1ccc(O)c(Sc2nc3ccccc3s2)c1)c1ccc(Cl)cc1 8.77 µM
CN(C)c1nccc(N(Cc2ccccc2)Cc2ccccc2)c1C#N 15.7 µM
CC1=NN(c2ccc(Cl)cc2)C(=O)C1C(c1cccc(O)c1)c1c(C)[nH]n(-c2ccc(Cl)cc2)c1=O (stereo not given) 7.55 µM
Cc1ccc(S(=O)(=O)Nc2ccc(NC(=O)Nc3cccc(C(F)(F)F)c3)cc2)cc1 35 µM
O=C(Nc1nnc(C2=COCCO2)o1)c1ccc(Cl)cc1 7.14 µM
Cc1ccc(S(=O)(=O)Nc2nc(C)c(NC(=O)Nc3ccc(Cl)cc3Cl)s2)cc1 2.35 µM
COc1ccc(/C=C/c2nc(-c3ccccc3O)n[nH]2)cc1 18.9 µM
COc1cccc(-c2cnc(NCc3cc(Cl)ccc3O)n2C)c1 32.7 µM
Cc1[nH]nc(-c2ccc(O)cc2O)c1-c1ccc(Cl)cc1 19 µM
